High-throughput results (PubChem)
This is a sample that favours compounds with a hit; in the whole collection about 0.3% have one here.
NPYLR7 ag: mosquito NPYLR7 agonism; activation, % at 10 µM; HEK293T NPYLR7/Galpha15, GCaMP6s calcium fluorescence; 0.15% of 270,000 active; in the data active = activation above about 40%;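 also: 0% = vehicle and 100% = reference agonist at the receptor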
hcGAS lum: inhibitors of human cGAS. Q8N884. recombinant h-cGAS, ATP depletion, Kinase-Glo luminescence. inhibition, % at 12.5 µM. 0.081% of 290,000 active. AID 1259398;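 also: 0% = vehicle reaction and 100% = reaction without DNA for no activity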
mcGAS lum: mouse cGAS inhibition by luminescence; Q8C6L5; recombinant cGAS, Kinase-Glo ATP depletion luminescence; inhibition, % at 12.5 µM; 0.15% of 160,000 active;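 also: 0% = negative control wells and 100% = reference inhibitor with no enzyme activity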
Target sequence (Q8C6L5 whole entry, looked up): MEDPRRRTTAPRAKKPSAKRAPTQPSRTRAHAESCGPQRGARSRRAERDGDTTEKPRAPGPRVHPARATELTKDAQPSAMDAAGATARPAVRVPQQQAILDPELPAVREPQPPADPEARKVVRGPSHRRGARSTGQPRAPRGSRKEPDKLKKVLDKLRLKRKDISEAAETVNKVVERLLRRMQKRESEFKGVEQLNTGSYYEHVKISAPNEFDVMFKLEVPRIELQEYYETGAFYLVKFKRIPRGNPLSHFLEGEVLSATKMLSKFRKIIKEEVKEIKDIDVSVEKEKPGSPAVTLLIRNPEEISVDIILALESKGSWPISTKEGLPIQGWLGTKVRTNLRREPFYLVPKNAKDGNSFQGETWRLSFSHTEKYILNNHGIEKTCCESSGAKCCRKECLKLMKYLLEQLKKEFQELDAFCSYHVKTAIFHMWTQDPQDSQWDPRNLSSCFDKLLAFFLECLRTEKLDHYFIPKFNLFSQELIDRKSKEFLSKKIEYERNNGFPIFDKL
An asterisk follows results filed as active; / = no result given; + = active, no number; ! = a repeat was not active. Rule as the data show it, unless noted: active = inhibition above about 40%; inactive = the rest.

SMILES	NPYLR7 ag	hcGAS lum	mcGAS lum
Cc1cc(Cl)cc2c3c([nH]c12)CCC(NC(=O)Cc1ccc2c(c1)OCO2)C3 (stereo unspecified)	25.6	-2.1	-1.3
COc1ccc(OC)c(CCNc2nc3cnc(-c4ccc5c(c4)OCO5)cc3n2C)c1	70.6*	-6.6	14.9
Cc1ccc(N2CC(C(=O)NNC(=O)C3COc4ccccc4O3)CC2=O)cc1 (stereo unspecified)	-0.1	9.7	-1.8
COc1ccc(CN(Cc2ccc(F)cc2)Cc2nc(C(=O)NC(C)c3ccccc3)co2)cc1 (stereo unspecified)	/	-2.6	-3.8
O=C(/C=C/c1cccs1)N1CCC2(CCCN(CC3CCCCC3)C2)C1 (stereo unspecified)	17.2	-7.1	-11.3
CS(=O)(=O)CC(=O)N(Cc1ccccc1)CC1CCC1	14.7	-5.7	/
Cc1ccc(NC(=O)CC2Cn3cccc3C2=O)cc1 (stereo unspecified)	11.2	-3.9	/
O=C(c1ccccc1OC1CCN(Cc2ccsc2)CC1)N1CCCCC1	17.7	-3.9	/
COc1ccc(-n2ccnc2-c2ccc(C#CC(C)(C)O)cc2)cn1	56.7*	-8.0	/
O=C(NCCN1CCCC1)C1(c2ccc(F)cc2)CCOCC1	1.4	-16.4	/
Cn1ccnc1CN(C(=O)CC1C(=O)NCCN1CC(C)(C)C)C1CC1 (stereo unspecified)	1.8	-4.6	/
C[C@@H]1OC(O[C@H]2[C@H](OC(=O)[C@]34CCC(C)(C)CC3C3=CCC5[C@@]6(C)CC[C@H](OC7O[C@@H](C)[C@H](O[C@@H]8OC[C@@H](O)[C@H](O)[C@H]8O)[C@@H](O)[C@H]7O)C(C)(C)C6CC[C@@]5(C)[C@]3(C)CC4O)OC[C@H](O)[C@H]2O)[C@H](O)[C@H](O)[C@H]1O[C@@H]1O[C@H](CO)[C@@H](O)[C@H](O)[C@H]1O (stereo partly specified)	54.1*	-1.4	/
O=C1NC(=S)N(c2ccc3ccccc3c2)C(=O)/C1=C/c1ccc(-c2cccc(C(=O)O)c2)o1	3.8	56.3*	81.0*
CC(=O)CSc1sc2c(O)cc(=O)[nH]c2c1C#N	12.8	-2.0	72.9*
CO[C@@]1(NC(=O)CSCC#N)C(=O)N2C(C(=O)O)=C(CSc3nnnn3C)CSC21 (stereo partly specified)	49.0*!	-5.8	/
O=C1/C(=C/c2cc3cc(Br)ccc3o2)Oc2c1ccc(O)c2CN1CCOCC1	28.1	-3.5	-4.3
CCCC(=O)OCC(O)CN(CCC(C)C)Cc1c(-c2ccc(F)cc2)noc1N(CC)CC (stereo unspecified)	15.3	-5.0	-5.3
O=C1N=c2ccccc2=C1c1sc(=S)n(-c2ccccc2)c1O	-10.2	-5.3	-4.8
COc1ccc(-c2nccc3[nH]nc(-c4cccnc4)c23)cc1	17.7	-2.7	-7.1
COc1ccc(CN2COc3ccc4c(c3C2)O/C(=C\c2ccncc2)C4=O)cc1OC	33.4	-1.7	6.8
S=c1[nH]c2ccc(Cl)cc2o1	4.1	34.4	/
O=C(O)c1csc(CSc2nnc(Cc3ccccc3)n2-c2cccc(C(F)(F)F)c2)n1	55.2*	1.0	-0.2
Cc1ccc(C)c(C2C(C#N)C(=N)SC(=N)C2C#N)c1 (stereo unspecified)	119.7*	-3.1	/
Cn1ncc2c(Nc3ccc(Cl)cc3)nc(NCCN3CCOCC3)nc21	8.2	-3.2	-7.2
CC(C)(NC(=O)c1ccn[nH]1)c1ccc(Br)cc1	2.4	-3.9	/
SMILES	NPYLR7 ag	hcGAS lum	mcGAS lum
Cc1cc(C)nc(SCc2cc(=O)c(OC(=O)Cc3cccs3)co2)n1	-22.1	8.0	7.2
CC(c1ccccc1)N(Cc1ccco1)Cc1nc(C(=O)NCc2ccc(F)cc2)co1 (stereo unspecified)	14.5	1.0	-2.7
CS(=O)(=O)c1ccc(-c2cccc3c2OC(CNC(=O)c2cc[n+]([O-])cc2)C3)cc1 (stereo unspecified)	75.6*	-5.9	-9.6
O=C1/C(=C/c2cc3ccccc3o2)Oc2cc(O)ccc21	49.4*	-11.1	/
C=CCNC(=O)C(C1CCCC1)N1CCN(C(=O)c2cccc([N+](=O)[O-])c2)CC1 (stereo unspecified)	-9.9	-0.5	0.7
O=C(NCCN1CCCCCC1)Nc1ccccc1	-8.4	-6.1	-3.5
COC(=O)CN1CC2(CCN(Cc3cccc(OC(F)(F)F)c3)CC2)OC1=O	0.6	0.2	/
COC(=O)CCC(=O)c1ccc(Br)s1	-3.0	-6.2	-4.3
CCN(C(=O)c1sc(NC(=O)CCl)c(C#N)c1C)C1CCCCC1	-7.0	-2.6	1.2
COc1cccc2c1C(=O)c1c(O)c3c(c(O)c1C2=O)C[C@@](O)(C(C)=O)C[C@@H]3O[C@H]1C[C@H](N)[C@H](O)[C@H](C)O1	-2.2	60.1*!	/
CC(=O)c1c(C)[nH]c(C(=O)Cn2cnc3sc4c(c3c2=O)CCC(C)C4)c1C (stereo unspecified)	9.1	-9.2	/
COC(=O)c1ccc(COC(CN2CCN(C(=O)c3ccc(Cl)cc3)CC2)c2ccc(Cl)cc2)cc1 (stereo unspecified)	/	-7.0	-4.7
CCS(=O)(=O)c1cccc(NC(=O)C2CCn3ccnc3C2)c1 (stereo unspecified)	0.0	-0.2	-2.6
CN1CCN(c2cc(Cl)nc(SCc3ccc(C(=O)NCCN4CCCC4)cc3)n2)CC1	11.8	68.8*	8.0
COc1ccccc1OCC(=O)NN1S(=O)(=O)c2ccccc2S1(=O)=O	2.5	-13.3	-5.5
CN(Cc1ccc(Br)cc1)C(=O)CCl	0.5	-4.3	41.7*
CN1C(=O)c2cccc3c([N+](=O)[O-])ccc(c23)C1=O	-2.3	-3.5	1.0
O=C(C1=NN(c2ccccc2)C2C(=O)N(c3ccccc3)C(=O)C12)c1ccccc1 (stereo unspecified)	64.5*	-5.0	-3.6
Cc1ccc(-c2nc(SC3CCOC3=O)n[nH]2)cc1 (stereo unspecified)	-3.1	12.1	/
O=c1[nH]c(CCl)nc2sc3c(c12)CCN(Cc1ccccc1)C3	45.3*	0.8	/
CC(NCC1CCC1)c1ccccc1 (stereo unspecified)	-7.2	-2.5	/
Cc1ccc(CN(C)C(=O)CCl)o1	-1.4	3.9	6.6
O=C(CCCc1cccs1)N1CCCC(CNS(=O)(=O)c2cccs2)C1 (stereo unspecified)	20.9	-4.6	/
COc1ccc(-c2nnc3ccc(OCCNC(=O)Nc4ccccc4)nn23)cc1OC	-2.2	-6.0	-7.6
Cc1cccnc1CN1CCN(Cc2cc3n(n2)CCNC3)CC1	2.5	1.6	-10.7
SMILES	NPYLR7 ag	hcGAS lum	mcGAS lum
CCOc1ccc2nc3cc(N)ccc3c(N)c2c1	72.0*	98.8*	/
COc1ccc2[nH]c(C(=O)N(C)Cc3cnccn3)c(C)c2c1	-0.1	-2.9	/
O=c1[nH]c2ccccc2n2c(=S)[nH]nc12	-0.1	37.8	52.3*
COc1cccc(C(NCc2ccccc2F)P(=O)(O)O)c1 (stereo unspecified)	0.7	-5.5	/
COc1cccc(C(=O)N2CCc3ccccc3C2c2ccccc2F)c1 (stereo unspecified)	-2.6	-2.0	-3.5
CCC(C(=O)N1CCN(CC(OCc2ccc(C(=O)OC)cc2)c2ccc(Cl)cc2)CC1)c1ccccc1 (stereo unspecified)	/	-6.7	87.9*
COc1ccc(C2=NN(C(=O)CN3CCOCC3)C(c3nc4ccccc4[nH]3)C2)cc1 (stereo unspecified)	51.6*	7.6	0.8
CCN1CCN(C2=CC3=CC(=C(C#N)C#N)CCC3CC2)CC1 (stereo unspecified)	+	-9.1	-3.2
COCCCNCc1nc2sc3c(c2c(=O)[nH]1)CCN(Cc1ccccc1)C3	-4.1	3.8	2.7
N#Cc1ccccc1S(=O)(=O)N1CCC(C(=O)NC(c2ccccc2)C2CC2)CC1 (stereo unspecified)	-0.6	-4.9	-7.9
O=C1CCCC2Nc3ncnc(Cl)c3OC12 (stereo unspecified)	77.5*	6.4	/
CCOC(=O)N1CCN(c2ccc(/C=C(\C#N)c3nc4ccccc4[nH]3)o2)CC1	102.5*	-6.8	/
